# Measured values from PubChem BioAssay.
# A number with no mark means an inactive call. Where a call stands in place of a potency, no number is given. For some assays here: Potency and affinity values are given separately. Calls of active or inactive are those of the source. Unless noted, how the calls were made is not given here.
# Columns and labels:
# [1] = antimalarial activity against Dd2 strain (AID 2302;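 active means growth inhibition above 50% at the single 2 µM test dose, taken to imply half-maximal potency below 2 µM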); conditions: P. falciparum Dd2 in RBCs, LDH growth readout, 72 h; at 2 µM; active compounds read high
# [2] = HepG2 cytotoxicity, primary screen, cytotoxicity control for P. falciparum antimalarial project, cell-based, ATP luminescence (AID 2303;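 active means inhibition above 50%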); conditions: HepG2 viability, 24-48 h, at 10 µM, active compounds read high
# [3] = target: L-lactate dehydrogenase (Plasmodium falciparum (isolate CDC / Honduras)) (UniProt Q27743); experiment: PfLDH activity inhibition – cell lysate, 3D7 strain, counter-screen for P. falciparum growth inhibition project (AID 2304); conditions: P. falciparum 3D7 crude extract, LDH APAD/NBT absorbance; at 2 µM; active compounds read high
# [4] = inhibition of 3D7 malaria parasite growth – strain 3D7 (AID 2306); conditions: P. falciparum 3D7 erythrocytic growth, LDH absorbance, 72 h; at 2 µM; active compounds read high
# [5] = target: Calcium-dependent protein kinase 1 (Plasmodium falciparum (isolate 3D7)) (UniProt P62344); experiment: PfCDPK1 kinase inhibitors, biochemical, TCAMS library (AID 1159585; cut-off not given, nearly all actives have IC50 up to about 0.98 µM;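 further: inhibitors leave more ATP so luminescence rises with inhibition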); conditions: recombinant PfCDPK1, Kinase-Glo ATP depletion luminescence
# [6] = target: Plasmodium falciparum protein kinase 6 (PK6, PF3D7_1337100) (UniProt Q8IDW1); experiment: PfPK6 kinase inhibitors, biochemical, TCAMS library (AID 1159586); conditions: recombinant PfPK6, Kinase-Glo ATP depletion luminescence
# [7] = target: Protein kinase 7 (PK7), Plasmodium falciparum 3D7 (PF3D7_0213400) (UniProt Q7YTF7); experiment: inhibition of Plasmodium PK7 catalytic activity – biochemical, TCAMS antimalarial set, Kinase-Glo luminescence (AID 1159587); conditions: recombinant PfPK7, Kinase-Glo ATP depletion luminescence
# [8] = target: Calcium-dependent protein kinase 4 (Plasmodium falciparum (isolate 3D7)) (UniProt Q8IBS5); experiment: PfCDPK4 kinase inhibitors, biochemical, TCAMS library (AID 1159588; cut-off not given, nearly all actives have IC50 up to about 0.91 µM); conditions: recombinant PfCDPK4, Kinase-Glo ATP depletion luminescence
# Chain of Calcium-dependent protein kinase 4 (Plasmodium falciparum (isolate 3D7)) (Q8IBS5 whole entry, looked up): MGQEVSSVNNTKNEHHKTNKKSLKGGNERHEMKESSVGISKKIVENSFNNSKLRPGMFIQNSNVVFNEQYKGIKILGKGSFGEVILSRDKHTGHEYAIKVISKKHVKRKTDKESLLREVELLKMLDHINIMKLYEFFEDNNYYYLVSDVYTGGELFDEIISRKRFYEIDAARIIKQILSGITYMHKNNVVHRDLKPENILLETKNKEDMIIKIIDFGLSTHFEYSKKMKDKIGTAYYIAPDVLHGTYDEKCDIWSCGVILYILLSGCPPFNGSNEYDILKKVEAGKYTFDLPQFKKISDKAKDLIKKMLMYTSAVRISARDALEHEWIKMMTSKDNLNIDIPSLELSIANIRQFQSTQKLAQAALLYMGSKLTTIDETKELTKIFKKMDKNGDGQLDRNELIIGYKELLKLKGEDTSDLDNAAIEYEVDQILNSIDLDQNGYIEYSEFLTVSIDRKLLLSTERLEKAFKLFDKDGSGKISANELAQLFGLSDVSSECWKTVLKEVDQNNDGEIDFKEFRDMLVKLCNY
# Chain of Protein kinase 7 (PK7), Plasmodium falciparum 3D7 (PF3D7_0213400) (Q7YTF7 1-343): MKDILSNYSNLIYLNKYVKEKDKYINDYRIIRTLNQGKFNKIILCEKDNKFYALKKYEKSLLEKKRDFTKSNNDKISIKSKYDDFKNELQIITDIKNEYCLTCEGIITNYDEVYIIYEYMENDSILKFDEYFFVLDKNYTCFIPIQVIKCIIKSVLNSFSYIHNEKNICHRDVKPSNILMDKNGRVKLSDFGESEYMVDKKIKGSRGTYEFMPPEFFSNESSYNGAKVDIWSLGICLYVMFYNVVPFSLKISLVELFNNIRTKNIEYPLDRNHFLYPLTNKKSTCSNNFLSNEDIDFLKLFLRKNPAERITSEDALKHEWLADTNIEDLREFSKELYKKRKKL
# Chain of Calcium-dependent protein kinase 1 (Plasmodium falciparum (isolate 3D7)) (P62344 whole entry, looked up): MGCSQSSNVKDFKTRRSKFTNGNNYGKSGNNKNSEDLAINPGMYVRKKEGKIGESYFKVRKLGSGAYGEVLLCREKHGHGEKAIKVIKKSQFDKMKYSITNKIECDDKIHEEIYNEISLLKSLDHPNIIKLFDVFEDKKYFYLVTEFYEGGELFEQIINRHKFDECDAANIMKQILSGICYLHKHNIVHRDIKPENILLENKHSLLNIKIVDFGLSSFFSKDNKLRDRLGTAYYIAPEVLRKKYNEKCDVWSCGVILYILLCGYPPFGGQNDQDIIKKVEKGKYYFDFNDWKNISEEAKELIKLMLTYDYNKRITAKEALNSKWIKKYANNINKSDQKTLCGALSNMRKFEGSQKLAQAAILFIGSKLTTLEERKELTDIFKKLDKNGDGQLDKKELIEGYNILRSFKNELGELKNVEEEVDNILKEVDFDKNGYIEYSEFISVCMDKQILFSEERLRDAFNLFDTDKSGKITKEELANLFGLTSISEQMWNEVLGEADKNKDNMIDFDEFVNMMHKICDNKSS
# Chain of L-lactate dehydrogenase (Plasmodium falciparum (isolate CDC / Honduras)) (Q27743 whole entry, looked up): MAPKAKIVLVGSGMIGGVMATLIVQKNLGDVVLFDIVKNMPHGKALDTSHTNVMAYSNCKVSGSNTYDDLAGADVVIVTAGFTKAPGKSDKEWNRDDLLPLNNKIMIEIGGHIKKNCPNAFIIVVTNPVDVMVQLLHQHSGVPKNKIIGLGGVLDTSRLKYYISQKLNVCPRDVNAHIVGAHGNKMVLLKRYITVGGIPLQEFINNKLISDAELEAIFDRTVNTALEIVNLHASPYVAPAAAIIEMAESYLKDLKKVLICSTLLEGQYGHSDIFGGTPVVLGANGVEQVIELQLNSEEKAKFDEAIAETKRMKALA
# Chain of Plasmodium falciparum protein kinase 6 (PK6, PF3D7_1337100) (Q8IDW1 1-305): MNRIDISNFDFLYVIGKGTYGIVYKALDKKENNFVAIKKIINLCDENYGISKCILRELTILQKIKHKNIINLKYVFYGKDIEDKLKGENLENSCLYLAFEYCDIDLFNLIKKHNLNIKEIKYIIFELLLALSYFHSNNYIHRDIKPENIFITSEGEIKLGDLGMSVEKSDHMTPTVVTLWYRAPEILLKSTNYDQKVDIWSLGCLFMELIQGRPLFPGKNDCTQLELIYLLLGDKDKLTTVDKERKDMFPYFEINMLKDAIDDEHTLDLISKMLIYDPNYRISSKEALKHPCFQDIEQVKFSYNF
Compound,growth inhibition [1],inhibition [2],inhibition [3] [%],growth inhibition [4],outcome [5],outcome [6],outcome [7],outcome [8]
Fc1ccc2nc(-c3cccc(-c4cccc(CNCc5cnn(-c6ccccc6)n5)c4)c3)[nH]c2c1,57% (active),18%,4,91% (active),inactive,inactive,inactive,inactive
O[C@@H](c1cccc(OCc2ccccc2)c1)[C@@H]1CN(CCc2ccccc2)CC[C@@]1(O)c1ccccc1,98% (active),7%,-4,98% (active),inactive,inactive,inactive,inactive
ON=C(c1nc2ccccc2[nH]1)c1nc2ccccc2[nH]1,68% (active),36%,6,93% (active),inactive,inactive,inactive,inactive
CCc1ccccc1NC(=O)CN1CCN(c2ncnc3scc(-c4ccc(F)cc4)c23)CC1,62% (active),6%,-2,83% (active),inactive,inactive,inactive,inactive
CCOC(=O)CCCc1cc(NC2CCN(C)CC2)nc(Nc2ccc(OC)cc2)n1,17%,41%,-2,99% (active),inactive,inactive,inactive,inactive
O=S(=O)(NCCN1CCCC1)c1ccc(-c2ccc(CNCc3ccccc3)cc2)s1,17%,34%,-5,94% (active),inactive,inactive,inactive,inactive
Cc1ccc(S(=O)(=O)NC2=NC(C)(C)N(OCc3ccc(Cl)c(Cl)c3)C(N)=N2)cc1,-3%,-5%,3,88% (active),inactive,inactive,inactive,inactive
CN(C)C(=S)N=Nc1c(O)[nH]c2ccc(OC(F)(F)F)cc12,52% (active),36%,3,93% (active),inactive,inactive,inactive,inactive
Cc1sc(NC(=O)Cc2cccc(C(F)(F)F)c2)nc1-c1cccc(Cl)c1,95% (active),15%,-3,101% (active),inactive,inactive,inactive,inactive
CCCCCCNCCOc1ccc(-c2nc(-c3ccccc3)c(-c3ccccc3)[nH]2)cc1,39%,14%,-4,98% (active),inactive,inactive,inactive,inactive
CCc1cc([C@H]2O[C@@H](n3cnc4c(NCC(c5ccccc5)c5ccccc5)nc(NCCNc5ccccn5)nc43)[C@H](O)[C@@H]2O)on1,32%,14%,-9,94% (active),inactive,inactive,inactive,inactive
C=CCOC(=O)N1CCC(CNCc2ccc(-c3cccc(-c4nc5ccccc5[nH]4)c3)cc2)C1 (stereo not given),50% (active),39%,2,100% (active),inactive,inactive,inactive,inactive
Cc1ccc2c(c1)c(C1CCN(C(=O)c3ccc([N+](=O)[O-])o3)CC1)cn2C,76% (active),-6%,-1,97% (active),inactive,inactive,inactive,inactive
N#Cc1ccc2c(c1)CCN(CCC1CCC(NC(=O)/C=C/c3ccc4[nH]ccc4c3)CC1)CC2 (stereo not given),27%,2%,2,93% (active),inactive,inactive,inactive,inactive
O=C(NC1CCN(c2ccnc3cc(Cl)ccc23)C1)c1ccc(F)cc1 (stereo not given),97% (active),26%,4,94% (active),inactive,inactive,inactive,inactive
COc1ccccc1-c1[nH]c2ccccc2c1CN1CCC(c2c(C)cccc2C)CC1,13%,49%,3,96% (active),inactive,inactive,inactive,inactive
O=C(Nc1cccc(C(F)(F)F)c1)c1cccc(S(=O)(=O)NCC2CCCN2CC2CCCCC2)c1 (stereo not given),2%,6%,0,97% (active),inactive,inactive,inactive,inactive
O=C(CCCCCNC(=O)c1ccc(O)c(-c2ccc(Cl)c(Cl)c2)c1)NCCN1CCCC1,2%,-6%,-2,90% (active),inactive,inactive,inactive,inactive
COc1cc(-c2cc(-c3ccc(S(C)(=O)=O)cc3)cnc2N)ccc1O,97% (active),37%,-2,97% (active),inactive,inactive,inactive,inactive
CC(=O)Nc1ccc(C(=O)Nc2cccc(-c3cccc(-c4nc5c(C)cccc5[nH]4)c3)c2)cn1,100% (active),16%,-2,101% (active),inactive,inactive,inactive,inactive

Compound,growth inhibition [1],inhibition [2],inhibition [3] [%],growth inhibition [4],outcome [5],outcome [6],outcome [7],outcome [8]
COc1cc(Cc2cnc(N)nc2N)cc(OCCCCC2NC(=O)NC2=O)c1OC (stereo not given),-1%,2%,-3,94% (active),inactive,inactive,inactive,inactive
N#CN1CC[C@@H](OC(=O)N[C@@H]2C[C@H]2c2ccccc2)C1,56% (active),-1%,-2,84% (active),inactive,inactive,inactive,inactive
Cc1cc(Cl)c(S(=O)(=O)N(C)c2ccccc2)cc1OCC(=O)NC1CCCCC1,94% (active),3%,-3,99% (active),inactive,inactive,inactive,inactive
CC(C)Cn1ncc2c3c(N)nc(N)nc3ccc21,73% (active),63% (active),1,94% (active),inactive,inactive,inactive,inactive
NC1=NC(c2ccccc2)(c2ccccc2)C(=O)N1CCCCc1ccccc1,81% (active),14%,-2,96% (active),inactive,inactive,inactive,inactive
Cc1ccc(N2CCN(C(=O)c3cccc(-c4cncc5nc(-c6ccco6)n(C)c45)c3)CC2)nc1,91% (active),-13%,-1,94% (active),inactive,inactive,inactive,inactive
COC(=O)Nc1nc2cc3c(cc2s1)OCCO3,-1%,-12%,1,99% (active),inactive,inactive,inactive,inactive
Cc1cc(C)cc(-n2c(C)cc(C=C3SC(=Nc4ccc(Cl)cc4)NC3=O)c2C)c1,97% (active),12%,-7,97% (active),inactive,inactive,inactive,inactive
CCC(CO)NCC(O)Cn1c2ccc(Cl)cc2c2cc(Cl)ccc21 (stereo not given),88% (active),11%,-2,96% (active),inactive,inactive,inactive,inactive
CN1CCC(C(=O)Nc2cccc(-c3cccc(-c4nc5ccc(F)cc5[nH]4)c3)c2)CC1,27%,32%,0,101% (active),inactive,inactive,inactive,inactive
N=c1n(CCN2CCCCC2)c2ccccc2n1CC(O)c1ccc(Cl)c(Cl)c1 (stereo not given),97% (active),50% (active),-2,97% (active),inactive,inactive,inactive,inactive
COC(=O)c1cccc(NC(=O)NC2CCN(c3ccnc(Nc4cc(OC)c(OC)c(OC)c4)n3)C2)c1 (stereo not given),68% (active),7%,3,99% (active),inactive,inactive,inactive,inactive
CN1CCC(NCc2ccc(-c3cccc(S(=O)(=O)NCC4CCCO4)c3)cc2)CC1 (stereo not given),0%,8%,-1,90% (active),inactive,inactive,inactive,inactive
CN(C)CCOc1cc(NC(=O)Nc2ccc(-c3ccccc3)cc2)ccc1I,45%,9%,-3,101% (active),inactive,inactive,inactive,inactive
CS(=O)(=O)CCNCc1nc(-c2ccc3c(Nc4ccc(Oc5ccccn5)cc4)ccnc3c2)cs1,89% (active),9%,-1,100% (active),inactive,inactive,inactive,inactive
COc1ccc(NC(=O)[C@H](Cc2ccccc2)Nc2cc(C)nc(NCCOc3ccccc3)n2)cc1,25%,11%,3,98% (active),inactive,inactive,inactive,inactive
Cn1cccc1CCNCc1ccc(-c2cccc(-c3nc4ccc(F)cc4[nH]3)c2)cc1,43%,-2%,1,93% (active),inactive,inactive,inactive,inactive
COc1ccc(Cl)cc1N1CCN(CCCNC(=O)c2ccc(-c3nc4cc(Cl)c(F)cc4[nH]3)c(F)c2)CC1,91% (active),21%,5,101% (active),inactive,inactive,inactive,inactive
O=C(Nc1cc2cc(-c3ccc(CN4CCCCC4)cc3)ccc2n2cnnc12)NC1CCCC1,98% (active),78% (active),-4,100% (active),inactive,inactive,inactive,inactive
CC(C)COc1ccc(Cl)cc1Cc1ccc(-c2nc3c(F)cccc3[nH]2)o1,47%,15%,-1,98% (active),inactive,inactive,inactive,inactive
